In assay [1] the target is Phospholipid hydroperoxide glutathione peroxidase GPX4 (Homo sapiens) (UniProt P36969). Kind of assay: Primary qHTS Assay for Inhibitors of Recombinant Selenoprotein Glutathione Peroxidase 4 (GPX4) (AID 1845192). Note: nearly all actives have a fitted effect of over 65% in size. In outline: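 GR-coupled readout: 100 nM GR, 1 mM GSH, 0.5 mM NADPH; NADPH fluorescence (ex 340/em 450 nm) read at t=0 and after 15 min RT. GPX4 200 nM, preincubated 30 min with compound; substrate 0.5 mM CHP.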
Sequence of Phospholipid hydroperoxide glutathione peroxidase GPX4 (Homo sapiens) (P36969 whole entry, looked up): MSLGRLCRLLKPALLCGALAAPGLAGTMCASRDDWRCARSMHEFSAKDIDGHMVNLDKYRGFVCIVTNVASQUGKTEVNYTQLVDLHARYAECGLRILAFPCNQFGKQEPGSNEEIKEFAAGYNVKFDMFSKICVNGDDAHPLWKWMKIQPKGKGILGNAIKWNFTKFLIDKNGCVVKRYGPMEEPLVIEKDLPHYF

Assay [2] concerns the target Glutathione peroxidase 1 (Homo sapiens) (UniProt P07203). Nature of the assay: Primary qHTS Assay for Inhibitors of Recombinant Selenoprotein Glutathione Peroxidase 1 (GPX1) (AID 1845191). For activity, negative = inhibition: % is set by controls: 0 for no effect and ±100 for the full control effect. Note: nearly all actives have a fitted effect of over 65% in size. Note: potency is the fitted concentration of half-maximal effect. In outline:
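Recombinant GPX1 (10 nM final) was preincubated with compound for 30 min at room temperature, then reacted with 1 mM GSH, 0.5 mM CHP, 0.5 mM NADPH and 100 nM glutathione reductase; NADPH fluorescence (340/450 nm) was read at 0 and 15 min.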

For assay [3], the target named is Luciferin 4-monooxygenase (Photinus pyralis) (UniProt P08659). Nature of the assay: Primary firefly luciferase (FLuc) qHTS assay for identification of artifact compounds. (AID 1845220). Note: nearly all actives have a fitted effect of over 60% in size. In outline: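 Reaction readout was CCD-imaged luminescence, taken 5 min after adding 10 nM purified firefly enzyme to compound-treated wells holding 10 uM luciferin and ATP in pH 7.6 buffer.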
A general note: Quantitative high-throughput screening tests each substance at several concentrations.

Assay [4] can be described thus: Primary fluorescence-based thiol-reactive (MSTI) qHTS assay for identification of artifact compounds. (AID 1845221).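 Note: thiol-reactive compounds lower the probe fluorescence signal; nearly all actives have a fitted effect of over 65% in size.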 In outline: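 One-hour, room-temperature, dark incubation of compound with 4 uM MSTI in PBS (pH 7.4, 2% DMSO) precedes a fluorescence read at 525 nm excitation, 598 nm emission; Hill-equation fitting yields concentration-response values.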
Assay [5] is described as follows: Primary redox qHTS assay for identification of artifact compounds. (AID 1845223).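 Note: 0% = DMSO and 100% = reference compound.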 In outline:
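Amplex Red (25 uM) and HRP (250 mU/mL) in HBSS, with compounds for 15 min, then 250 uM DTT for 30 min, room temperature, dark. Fluorescence 525/598 nm read; normalized to DMSO and 10 uM DA3003; Hill fit.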

Assay [6] is described as follows: qHTS drug screen for cell cycle checkpoint inhibitors in PARPi-resistant BRCA-mutant ovarian cancer cell lines. (AID 1963452; calls by dose curve). As to conditions: PEO1/OlaR viability, CellTiter-Glo luminescence, 96 h, stronger effect = lower value. A digest of the protocol:
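PEO1, PEO4 and PEO1/OlaR ovarian cancer cells, 600 per well, exposed 96 h at 37C to a dilution series. Viability read by CellTiter-Glo luminescence, normalized to DMSO and empty wells; activity summarized as Z-AUC.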

Assay [7] in a line: qHTS profiling for inhibitors of Plasmodium falciparum proliferation (AID 504749).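 For activity, negative = inhibition: 0% = DMSO vehicle and full inhibition = artemisinin control.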 For all read-outs here: nearly all actives have a fitted effect of over 60% in size. Note: potency is the fitted concentration of half-maximal effect. As to conditions: P. falciparum in erythrocytes, SYBR Green DNA, 72 h; for activity, negative = inhibition: at 28.7 µM (top of the series). In outline:
(§1)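 Parasite proliferation within erythrocytes, 72 h exposure. Endpoint: SYBR Green I fluorescence after overnight lysis at room temperature. Controls: 0.29 uM artemisinin, DMSO.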

The test system of another assay is 3D7. The description is as above. As to conditions: P. falciparum in erythrocytes, SYBR Green DNA, 72 h; series mostly up to 28.7 µM. A digest of the protocol:
as §1

The test system of assay [8] is Nanoluciferase (engineered Oplophorus gracilirostris luciferase). Nature of the assay: Primary Nanoluciferase (NLuc) qHTS assay for identification of artifact compounds. (AID 1845222).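 Note: NLuc secreted into diluted conditioned medium of S16 cells; 0% = DMSO and -100% = no enzyme.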 A digest of the protocol:
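Concentration-response data were obtained by luminescence after 5 min with Nano-Glo substrate at 1:100. The enzyme was diluted S16 NLuc-expressing cell medium, preincubated with compound for 15 min at RT. Curves were fitted with a 4-parameter Hill model.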

The mark [9] stands for this setting: measured here: PEO1 parental Z-AUC.

Molecules are shown by their SMILES. Records with an inconclusive call do not appear. Activity calls are given as the source filed them. Unless noted, calls come from the whole dose curve; as a rule, active = well fitted curve in the direction sought with a large enough effect; inconclusive = small, poorly fitted or top-dose-only effect, or another doubt; inactive = no such curve, though single readings can be large; an effect the other way counts as inactive or inconclusive.

Sequence of Glutathione peroxidase 1 (Homo sapiens) (P07203 whole entry, looked up): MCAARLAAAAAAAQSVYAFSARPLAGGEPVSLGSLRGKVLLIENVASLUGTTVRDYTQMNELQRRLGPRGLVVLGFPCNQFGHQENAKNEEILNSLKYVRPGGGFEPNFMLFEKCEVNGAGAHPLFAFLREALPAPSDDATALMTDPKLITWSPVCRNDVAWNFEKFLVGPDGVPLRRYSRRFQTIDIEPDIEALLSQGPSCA

As for `CC(C)(C)NCC(O)COc1ccccc1OCC1CCCO1` (stereo unspecified), the Potency entry in [1] is “inactive”.

For the compound `CC1c2ccccc2CN1NC(=O)c1ccc(Cl)c(S(N)(=O)=O)c1` (stereo unspecified), the Potency entry in assay [2], in assay [1], in assay [3] and in assay [4] was “inactive” each time. The call in assay [5] was inactive. For the same compound, the Z-AUC was 1.28 (inactive) in assay [6], 0.911 in assay [6] (setting [9]) and 0.911 in assay [6] (measured here: PEO4 Z-AUC).

Turning to `CC(C)=CCC/C(C)=C/CC/C(C)=C/CCC(=O)OC/C=C(\C)CCC=C(C)C`, the Potency result in assay [1] is “inactive”.

`O=C(O)C(=O)Nc1cccc(-c2nn[nH]n2)c1`: the Potency entry in assay [2] and in assay [1] was “inactive” in each case. The Z-AUC in assay [6] is 0.0028 (inactive); in [6] (setting [9]), 0.552; in assay [6] (measured here: PEO4 Z-AUC), 0.459.

Regarding `CCOC(=O)O[C@]1(C(=O)OCCl)CC[C@H]2[C@@H]3CCC4=CC(=O)C=C[C@]4(C)[C@H]3[C@@H](O)C[C@@]21C`, the Potency entry in assay [2] and in [1] was “inactive” in each case. In addition, the figures for the Z-AUC in assay [6], in assay [6] (setting [9]) and in assay [6] (measured here: PEO4 Z-AUC) were 1.04 (inactive), 0.868 and 1.23, respectively.

With `Nc1c2ccccc2nc2ccccc12`, the Potency is 22.7 µM (active) in assay [2], 7.94 µM (active) in [7] (parasite line A) and 11.2 µM (active) in [7] (parasite line B).

Turning to `COc1c(C)c2c(c(O)c1C/C=C(\C)CCC(=O)OCCN1CCOCC1)C(=O)OC2`, the Potency result in [2] and in [1] was “inactive” throughout. In addition, the Z-AUC was 0.671 (inactive) in assay [6], 0.614 in [6] (setting [9]) and 0.906 in [6] (measured here: PEO4 Z-AUC).

For `CN1CCC(Nc2ncc3ncnc(Nc4ccc(F)c(Cl)c4)c3n2)CC1`, in assay [2], the Potency result is “inactive”. The Potency was 8.91 µM (active) in assay [7] (parasite line A) and 10 µM (active) in [7] (parasite line B).

Consider `CCN(CC)CC(=O)Nc1c(C)cccc1C(=O)OC`, for which the Potency result in assay [1] was “inactive”.

Consider `O=S(=O)(O)c1ccc2nc(-c3ccccc3)[nH]c2c1`, for which the Potency result (in [2]; in [1]; in the assay on 3D7) was “inactive” in each case. Also, the results for the activity, negative = inhibition in assay [7] (parasite line A) and in assay [7] (parasite line B) were 7.74% (inactive) and 3.12% (inactive), respectively.

With `Clc1ccc2c(c1)N=C(N1CCNCC1)c1ccccc1N2`, the Potency entry in assay [2], in assay [1], in [3] and in assay [8] was “inactive” throughout. For the same compound, the call in assay [5] was inactive.

Consider `C[C@H]1C[C@@H]2[C@H]([C@@H](O)C[C@@]3(C)[C@H]2CC[C@]3(O)C(=O)CO)[C@@]2(C)C=CC(=O)C=C12`, for which the Potency result in [2] and in assay [1] was “inactive” throughout. Moreover, the Z-AUC in assay [6] was -1.46 (inactive); in [6] (setting [9]) it was -0.672; in assay [6] (measured here: PEO4 Z-AUC) it was -1.34.

For the compound `CN1CCCN(C(c2ccccc2)c2ccc(Cl)cc2)CC1` (stereo unspecified), the Potency result in assay [1] was “inactive”.

Turning to `CCCCCCCCCCCCCCCC[N+](C)(C)Cc1ccccc1`, the Potency entry in [2] and in [1] was “inactive” each time. Further, the results for the Potency (in [7] (parasite line A); in [7] (parasite line B); in the assay on 3D7) were 1.26 µM (active), 5.62 µM (active) and 3.98 µM (active), respectively.

Consider `CCCCCCOC(=O)NC(=N)c1ccc(NCc2nc3cc(C(=O)N(CCC(=O)OCC)c4ccccn4)ccc3n2C)cc1`, for which the Potency result in assay [2] and in assay [1] was “inactive” each time. The Z-AUC in [6] is 1.19 (inactive); in [6] (setting [9]) it was 0.495; in assay [6] (measured here: PEO4 Z-AUC), 0.615.

Take `O=[N+]([O-])c1ccc(-c2nc(-c3ccc(F)cc3)c(-c3ccncc3)[nH]2)cc1`: the Potency result in assay [2], in [1], in assay [3] and in [8] was “inactive” throughout. For the same compound, the compound was classed as inactive in assay [5]. Also, the Z-AUC in assay [6] was 1.31 (inactive); in [6] (setting [9]), 0.274; in assay [6] (measured here: PEO4 Z-AUC), 0.382.

As for `O=C(c1ccccc1)c1ccccc1`, the Potency entry in assay [1] is “inactive”.

Take `O=C(Nc1ccc(Cl)cc1)Nc1ccc(Cl)c(Cl)c1`: the Potency entry in [2] and in [1] was “inactive” throughout. The Potency was 3.16 µM (active) in assay [7] (parasite line A), 3.98 µM (active) in assay [7] (parasite line B) and 5.01 µM (active) in the assay with 3D7.

In the case of `CN(C)c1cc2c(Nc3ccc4c(cnn4Cc4ccccc4)c3)ncnc2cn1`, the Potency result in assay [2], in assay [1], in [3] and in assay [8] was “inactive” in each case.

Take `CNC[C@H](O)[C@@H](O)[C@H](O)[C@H](O)CO`: the Potency entry in assay [2] and in assay [1] was “inactive” each time. Moreover, the figures for the Z-AUC in assay [6], in assay [6] (setting [9]) and in [6] (measured here: PEO4 Z-AUC) were -0.453 (inactive), -0.0353 and 0.238, respectively.

Source of the values: PubChem BioAssay (NCATS).
